# Unmarked numbers belong to inactive results. Records with an inconclusive call do not appear. A call without a number means that no potency is given here. Activity calls are given as the source filed them. Calls follow the shape of the dose curve; as a rule, active = well fitted curve in the direction sought with a large enough effect in the repeat runs; inconclusive = weak or mixed curves; inactive = no such curve, though single readings can be large; an effect the other way counts as inactive or inconclusive.
# Columns and labels:
# [1] = Human pregnane X receptor (PXR) small molecule agonists, qHTS cell viability counter screen (AID 1346977); also: nearly all actives have a fitted effect of over 50% in size; also: potency is read from the fitted curve at half-maximal effect
# Outline: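 PXR-Luc HepG2, 2,000 cells/well, 5% charcoal-stripped FBS; 5hr settle; cpd 24hr, 37C/5% CO2; CellTiter-Fluor at 23hr, read 1hr later (fluorescence).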
# [2] = Caspase-3/7 induction in HepG2 cells by small molecules, qHTS assay (AID 1346978); also: nearly all actives have a fitted effect of over 15% in size
# Outline: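 Caspase-3/7 induction was measured by Caspase-Glo 3/7 luminescence (30 min, room temperature) after a 17 hr compound exposure of wild-type HepG2 cells seeded at 2,000 per well and pre-incubated 5 hr.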
# [3] = Caspase-3/7 induction in CHO-K1 cells by small molecules, qHTS assay (AID 1346980); also: nearly all actives have a fitted effect of over 15% in size
# Outline: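 Luminescent Caspase-Glo 3/7 read (30min, room temperature) quantified apoptosis induction. Cells were wild-type CHO-K1, treated with compound for 17hr at 37 C and 5% CO2.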
# [4] = Caspase-3/7 induction in HepG2 cells by small molecules, qHTS cell viability counter screen (AID 1346981); also: nearly all actives have a fitted effect of over 30% in size; also: potency is read from the fitted curve at half-maximal effect; as to activity change, negative = cytotoxicity: series mostly up to about 92 µM
# Outline: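 Steps: seed 2,000 HepG2 cells per well; incubate 5 hr at 37 C; pin-add compounds in DMSO; incubate 16 hr; add CellTiter-Fluor; after 1 hr at 37 C and 5% CO2, read fluorescence.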
# [5] = target: Nuclear receptor subfamily 1 group I member 2 (Homo sapiens) (UniProt O75469); assay: Human pregnane X receptor (PXR) small molecule agonists, qHTS assay (AID 1346982); also: nearly all actives have a fitted effect of over 35% in size; also: potency is read from the fitted curve at half-maximal effect
# Chain of Nuclear receptor subfamily 1 group I member 2 (Homo sapiens) (O75469 whole entry, looked up): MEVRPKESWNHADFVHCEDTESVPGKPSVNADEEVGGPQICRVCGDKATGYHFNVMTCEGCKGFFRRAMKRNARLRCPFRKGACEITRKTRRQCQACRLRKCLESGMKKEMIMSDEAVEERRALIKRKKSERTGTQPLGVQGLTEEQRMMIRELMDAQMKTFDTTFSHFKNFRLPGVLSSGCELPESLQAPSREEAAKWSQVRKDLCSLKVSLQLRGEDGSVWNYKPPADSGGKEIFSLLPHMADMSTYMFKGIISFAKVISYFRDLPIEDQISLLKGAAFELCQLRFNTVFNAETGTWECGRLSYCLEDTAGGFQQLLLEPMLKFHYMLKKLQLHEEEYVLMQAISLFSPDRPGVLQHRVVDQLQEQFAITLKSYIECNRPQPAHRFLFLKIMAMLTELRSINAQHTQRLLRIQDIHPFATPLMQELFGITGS
# Outline: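 Agonist mode qHTS: PXR-Luc HepG2 cells plated 5 hr before DMSO-dissolved compounds were pinned in, cultured 24 hr at 37 C, 5% CO2; ONE-Glo luminescence readout.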
# [6] = target: Nuclear receptor subfamily 1 group I member 2 (Rattus norvegicus) (UniProt Q9R1A7); assay: Rat pregnane X receptor (rPXR) activation by small molecules, qHTS assay (AID 1346983); conditions: rPXR luciferase reporter cells, One-Glo luminescence, 24 h; max activation: active compounds read high; also: nearly all actives have a fitted effect of over 20% in size; also: potency is read from the fitted curve at half-maximal effect
# Chain of Nuclear receptor subfamily 1 group I member 2 (Rattus norvegicus) (Q9R1A7 whole entry, looked up): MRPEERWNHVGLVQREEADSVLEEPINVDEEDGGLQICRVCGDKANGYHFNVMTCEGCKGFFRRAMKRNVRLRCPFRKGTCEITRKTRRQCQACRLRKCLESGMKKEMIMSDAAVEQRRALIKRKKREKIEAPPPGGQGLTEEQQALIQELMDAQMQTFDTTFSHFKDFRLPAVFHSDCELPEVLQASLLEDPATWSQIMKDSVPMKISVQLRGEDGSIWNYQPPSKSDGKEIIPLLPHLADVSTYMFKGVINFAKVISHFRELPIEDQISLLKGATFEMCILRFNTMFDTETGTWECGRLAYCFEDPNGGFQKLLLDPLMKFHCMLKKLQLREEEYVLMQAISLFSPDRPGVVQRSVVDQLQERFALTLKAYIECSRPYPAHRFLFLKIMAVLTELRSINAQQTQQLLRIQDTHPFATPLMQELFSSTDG
# Outline: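 Luminescent readout (One-Glo luciferase, 30 min room temperature) followed 24 hr compound treatment at 37 C of rPXR cells plated 2,000 per well and preincubated 5hr; qHTS format with compounds delivered in DMSO.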
# [7] = target: Nuclear receptor subfamily 1 group I member 2 (Homo sapiens) (UniProt O75469); assay: CYP3A4 induction through human pregnane X receptor (PXR) by small molecules, qHTS assay (AID 1346984); also: nearly all actives have a fitted effect of over 40% in size; also: potency is read from the fitted curve at half-maximal effect
# Outline: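 Steps: seed DPX-2 cells, 5 hr at 37C; pin-transfer compounds; 24 hr at 37C; add Luciferin-IPA (3uM final), 3 hr at 37C; add One-Glo, 30 min RT; read luminescence.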
# [8] = target: Nuclear receptor subfamily 1 group I member 2 (Homo sapiens) (UniProt O75469); assay: Human pregnane X receptor (PXR) activation by small molecules, qHTS assay (AID 1346985); also: nearly all actives have a fitted effect of over 40% in size; also: potency is read from the fitted curve at half-maximal effect
# Outline: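 DPX-2 cells (HepG2 co-transfected with a PXR response element and a CYP3A4-promoter luciferase construct) were seeded at 2,000 per well, rested 5 hr at 37C, then exposed to DMSO-dissolved compounds for 24 hr. Activation was read as luciferase luminescence.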
# [9] = Caspase-3/7 induction in CHO-K1 cells by small molecules, qHTS cell viability counter screen (AID 1346979); also: nearly all actives have a fitted effect of over 35% in size; also: potency is read from the fitted curve at half-maximal effect
# Outline: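 Cells (CHO-K1, wild type) are plated at 1,500 per well and incubated 5hr. Test compounds in DMSO are then pinned in, followed by 16hr at 37C and 5% CO2. Viability is read by CellTiter-Fluor fluorescence after 1hr.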
# [10] = target: Cytochrome P450 2D6 (Homo sapiens) (UniProt P10635); assay: Cytochrome P450 Family 2 Subfamily D Member 6 (CYP2D6) small molecule antagonists: luciferase reporter qHTS assay (AID 1671196); also: nearly all actives have a fitted effect of over 50% in size; also: potency is read from the fitted curve at half-maximal effect; as to activity change, negative = inhibition: series mostly up to about 120 µM
# Chain of Cytochrome P450 2D6 (Homo sapiens) (P10635 whole entry, looked up): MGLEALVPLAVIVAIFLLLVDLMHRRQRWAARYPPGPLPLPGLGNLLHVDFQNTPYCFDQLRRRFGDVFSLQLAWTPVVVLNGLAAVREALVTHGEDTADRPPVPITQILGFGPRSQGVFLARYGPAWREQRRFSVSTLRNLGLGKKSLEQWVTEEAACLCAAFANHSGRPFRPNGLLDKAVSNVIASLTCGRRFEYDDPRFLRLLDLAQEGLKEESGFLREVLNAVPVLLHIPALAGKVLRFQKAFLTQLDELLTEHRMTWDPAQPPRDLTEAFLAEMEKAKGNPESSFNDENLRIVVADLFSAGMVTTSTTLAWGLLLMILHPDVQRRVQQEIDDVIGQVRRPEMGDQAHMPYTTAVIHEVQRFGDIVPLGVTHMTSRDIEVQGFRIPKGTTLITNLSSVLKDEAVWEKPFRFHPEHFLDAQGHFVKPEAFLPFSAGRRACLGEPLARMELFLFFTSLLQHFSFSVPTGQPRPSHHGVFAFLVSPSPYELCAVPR
# Outline: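 P450-Glo format: CYP2D6 converts a proluciferin substrate to luciferin in an NADPH-driven reaction lasting 1 h at room temperature. Light output, proportional to CYP2D6 activity, reflects interference by test chemicals.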
smiles,measurement,setting,value
CC(=O)N(O)CCCCCNC(=O)CCC(=O)N(O)CCCCCNC(=O)CCC(=O)N(O)CCCCCN,Potency,[1],inactive
same,outcome,[2],inactive
same,Potency,[3],inactive
same,Potency,[4],inactive
same,Potency,[5],inactive
same,max activation,[6],-2.68%
same,Potency,[7],inactive
same,Potency,[8],inactive
CCCCOC(=O)c1ccccc1C(=O)OCC(CC)CCCC (stereo not given),Potency,[1],inactive
same,outcome,[2],inactive
same,Potency,[9],inactive
same,Potency,[4],inactive
same,Potency,[5],inactive
same,Potency,[10],inactive
CC(=O)O[C@H]1C[C@@H]2CC[C@@H]3[C@H](CC[C@@]4(C)[C@H]3C[C@H]([N+]3(C)CCCCC3)[C@@H]4OC(C)=O)[C@@]2(C)C[C@@H]1N1CCCCC1,Potency,[1],inactive
same,outcome,[2],inactive
same,Potency,[3],inactive
same,Potency,[4],inactive
same,Potency,[5],inactive
same,max activation,[6],-3.12%
same,Potency,[7],inactive
same,Potency,[8],inactive
O=C(O)/C=C/c1cnc[nH]1,Potency,[1],inactive
same,outcome,[2],inactive
same,Potency,[3],inactive
same,Potency,[4],inactive
same,Potency,[5],inactive
CC(C(=O)O)c1ccc(C(=O)c2ccccc2)s1 (stereo not given),Potency,[1],inactive
same,outcome,[2],inactive
same,Potency,[3],inactive
same,Potency,[4],inactive
same,Potency,[5],15 µM (active)
same,max activation,[6],13.7%
same,Potency,[7],inactive
same,Potency,[8],inactive
same,Potency,[10],inactive
COCCOCCOCCOCCOC,Potency,[1],inactive
same,outcome,[2],inactive
same,Potency,[3],inactive
same,Potency,[4],inactive
same,Potency,[5],inactive
same,Potency,[10],inactive
N#CCc1cccc(C(F)(F)F)c1,Potency,[1],inactive
same,outcome,[2],inactive
same,Potency,[9],inactive
same,Potency,[4],inactive
same,Potency,[5],inactive
same,Potency,[10],inactive
Nc1nc(CC(=O)O)cs1,Potency,[1],inactive
same,outcome,[2],inactive
same,Potency,[3],inactive
same,Potency,[4],inactive
same,Potency,[5],inactive
same,Potency,[10],28.3 µM (active)
COC(=O)CSc1cc(N=c2sc(=O)n3n2CCCC3)c(F)cc1Cl,Potency,[1],inactive
same,outcome,[2],inactive
same,Potency,[9],inactive
same,Potency,[4],inactive
same,Potency,[5],inactive
same,Potency,[10],63.3 µM (active)
CCCCC(CC)COCCCN (stereo not given),Potency,[1],inactive
same,outcome,[2],inactive
same,Potency,[9],inactive
same,Potency,[4],inactive
same,Potency,[5],60.4 µM (active)
same,Potency,[10],12.5 µM (active)
COc1ccc(OC)c(OC)c1,Potency,[1],inactive
same,outcome,[2],inactive
same,Potency,[9],inactive
same,Potency,[4],inactive
same,Potency,[5],inactive
same,Potency,[10],inactive
CN1CCN(C2=Nc3ccccc3Sc3ccc(Cl)cc32)CC1,Potency,[1],inactive
same,outcome,[2],inactive
same,Potency,[9],inactive
same,Potency,[4],inactive
same,Potency,[7],22.4 µM (active)
same,Potency,[8],25.1 µM (active)
same,Potency,[10],15.5 µM (active)
NC(=S)N/N=C/c1cccnc1,Potency,[1],inactive
same,outcome,[2],inactive
same,Potency,[9],inactive
same,Potency,[4],inactive
same,max activation,[6],-5.63%
same,Potency,[7],inactive
same,Potency,[8],inactive
same,Potency,[10],inactive
c1ccc(-c2nc[nH]c2-c2ccccc2)cc1,Potency,[1],inactive
same,outcome,[2],inactive
same,Potency,[3],inactive
same,Potency,[4],inactive
same,Potency,[5],inactive
same,Potency,[7],inactive
same,Potency,[8],inactive
CCCCOC(O)CC (stereo not given),Potency,[1],inactive
same,outcome,[2],inactive
same,Potency,[9],inactive
same,Potency,[4],inactive
same,Potency,[5],inactive
same,Potency,[10],inactive
CC(=O)N(CC(=O)N(C)C)c1ccccc1,Potency,[1],inactive
same,outcome,[2],inactive
same,Potency,[9],inactive
same,Potency,[5],inactive
same,Potency,[10],inactive
C=Cc1c(C)c2cc3[nH]c(cc4nc(cc5nc(cc1[nH]2)C(C)=C5CCC(=O)O)C(CCC(=O)O)=C4C)c(C)c3C=C,Potency,[1],15 µM (active)
same,outcome,[2],inactive
same,Potency,[3],inactive
same,Potency,[4],13.3 µM (active)
same,Potency,[5],inactive
same,max activation,[6],-1.27%
same,Potency,[7],inactive
same,Potency,[8],inactive
O=C(O)Cc1cc(I)c(Oc2ccc(O)c(I)c2)c(I)c1,Potency,[1],inactive
same,outcome,[2],inactive
same,Potency,[9],inactive
same,max activation,[6],-1.77%
OCCC1CCCCN1 (stereo not given),Potency,[1],inactive
same,outcome,[2],inactive
same,Potency,[3],inactive
same,Potency,[4],inactive
CC(C)CCCCCCOC(=O)c1ccc(C(=O)OCCCCCCC(C)C)c(C(=O)OCCCCCCC(C)C)c1,Potency,[1],inactive
same,outcome,[2],inactive
same,Potency,[9],inactive
same,Potency,[4],inactive
same,Potency,[5],inactive
same,Potency,[10],inactive
NC[C@H]1O[C@H](O[C@H]2[C@H](O)[C@@H](O[C@H]3O[C@H](CO)[C@@H](O)[C@H](N)[C@H]3O)[C@H](N)C[C@@H]2N)[C@H](O)[C@@H](O)[C@@H]1O,"activity change, negative = cytotoxicity",[1],-6.07% [at 8.39 µM]
same,caspase activation,[2],0.334% [at 8.39 µM]
same,caspase-3/7 activation,[3],1.24% [at 8.39 µM]
same,"activity change, negative = cytotoxicity",[4],-2.29% [at 8.39 µM]
same,activation,[5],13.1% [at 8.39 µM]
same,max activation,[6],-1%
same,Potency,[7],inactive
same,Potency,[8],inactive
same,"activity change, negative = inhibition",[10],-0.562% [at 10.5 µM]
O=C(O)c1cn(C2CC2)c2cc(Cl)c(F)cc2c1=O,Potency,[1],inactive
same,outcome,[2],inactive
same,Potency,[9],inactive
same,Potency,[4],inactive
same,Potency,[5],inactive
same,Potency,[10],inactive
CCN(CC)CCOc1ccc2c(c1)C(=O)c1cc(OCCN(CC)CC)ccc1-2,Potency,[1],13.3 µM (active)
same,outcome,[2],inactive
same,Potency,[9],26.6 µM (active)
same,max activation,[6],2.03%
same,Potency,[7],inactive
same,Potency,[8],inactive
CC[C@]12CCCN3CCc4c(n(c5ccccc45)C(=O)C1)[C@@H]32,Potency,[1],inactive
same,outcome,[2],inactive
same,Potency,[9],26.6 µM (active)
same,Potency,[6],8.91 µM (active)
same,Potency,[10],0.155 µM (active)
O=c1[nH]cnc2ccccc12,Potency,[1],inactive
same,outcome,[2],inactive
same,Potency,[3],inactive
same,Potency,[4],inactive
same,Potency,[5],0.398 µM (active)
same,Potency,[10],inactive
C=CCCCCCC,Potency,[1],inactive
same,outcome,[2],inactive
same,Potency,[3],inactive
same,Potency,[4],inactive
same,Potency,[5],inactive
same,Potency,[10],inactive
